This is an account of results in PubChem BioAssay AID1303 (The Scripps Research Institute Molecular Screening Center, 2008).

The other results are listed elsewhere or left out. Unmarked numbers belong to inactive results. Active and inactive are the calls of the source.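 How the source made its calls: active means inhibition above the mean of solvent-only control wells plus 3 SD of those wells (cut at about 15% in these data); inactive means the rest.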

The test is described as follows: inhibition of NF-kB transcriptional signalling – cell-based, HEK293T, luciferase luminescence, TNF-alpha, counter-screen for STAT1 inhibitor project (AID 1303).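 Further: 0% = DMSO with TNF-alpha and 100% = MG-132 control with TNF-alpha.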 Conditions: HEK293T NF-kB luciferase reporter, TNF-alpha induced, at 5.7 µM, active compounds read high.
Broadly, the inhibition is the relative decrease from the control value, in per cent. Take `C[C@@H]1C[C@@H]2O[C@H]2/C=C\C=C\C(=O)Cc2c(Cl)c(O)cc(O)c2C(=O)O1`: the inhibition is 54.9% (active).

As for `COc1ccc(C2CC(c3cccs3)=NN2c2nc(C)c(C(C)=O)s2)cc1OC` (stereo not given), the inhibition is 1.4%.

For the compound `Cc1ccc(C2=Nc3c(ccc4ccccc34)C(c3ccncc3)=NN2)cc1`, the inhibition was 4.77%.

`O=C(CCl)N(Cc1cccc([N+](=O)[O-])c1)c1cccc(Cl)c1`: the inhibition is 37.9% (active).

`CCOC(=O)N1CCN(C(=O)C2CCN(c3ncnc4c3sc3cccc(F)c34)CC2)CC1`: the inhibition is 20.1% (active).

In the case of `CCOC(=O)N1CCN(C(=O)CSc2nnc(-c3c[nH]c4ccccc34)n2CCOC)CC1`, the inhibition is 3.03%.

Regarding `CCOC(=O)C(=CNc1cccc(C)n1)C(=O)OCC`, the inhibition was -2.27%.

As to `COc1ccc(C(=O)Nc2ccccc2C(=O)N/N=C/c2ccccc2OC)cc1`, the inhibition is 10.2%.

As to `COC(=O)C1=CN(Cc2ccc(OC)c(OC)c2)C=C(C(=O)OC)C1c1cccs1`, the inhibition is -1.6%.

Consider `NS(=O)(=O)c1cccc(NC(=O)CSc2nc3ccccc3n2-c2ccccc2)c1`, for which the inhibition was 1.57%.
